Assay outcomes: PubChem, National Center for Advancing Translational Sciences (NCATS)
Giardia FBPA inh: qHTS Assay for Inhibitors of Fructose-1,6-bisphosphate Aldolase from Giardia Lamblia; purified Giardia FBPA; Potency, µM (top dose mostly 59.6 µM), for inactives: at the highest dose activity, negative = inhibition, actives largely listed as inhibitors; 290,000 compounds, 0.71% hits; also: nearly all actives have a fitted effect of over 55% in size
Target sequence (A8B2U2 whole entry, looked up): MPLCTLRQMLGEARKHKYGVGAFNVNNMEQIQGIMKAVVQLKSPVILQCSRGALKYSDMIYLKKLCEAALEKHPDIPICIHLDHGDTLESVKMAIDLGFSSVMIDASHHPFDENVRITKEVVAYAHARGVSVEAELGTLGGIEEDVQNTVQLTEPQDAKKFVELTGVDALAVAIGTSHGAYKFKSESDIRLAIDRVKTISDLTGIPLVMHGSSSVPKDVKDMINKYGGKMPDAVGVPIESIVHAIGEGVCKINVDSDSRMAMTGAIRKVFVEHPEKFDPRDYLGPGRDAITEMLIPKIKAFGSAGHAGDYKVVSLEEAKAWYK
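40 nM FBPA preincubated 10 min at RT with compound (up to 57.5 uM final), then substrate plus GAPDH/TPI/NAD/arsenate coupling and diaphorase/resazurin added. Fluorescence read after 20 min at RT, 525/598 nm.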
Cruzain inh Det: qHTS Assay for Promiscuous and Specific Inhibitors of Cruzain (with detergent); Cruzipain (Trypanosoma cruzi), P25779; purified cruzain, Z-FR-AMC fluorescence, 0.01% Triton; Potency, µM, for inactives: max response, negative = inhibition, usual class: inhibitors; 200,000 compounds, 0.43% hits;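 also: plate controls were neutral wells for no effect and buffer without enzyme for full effect; nearly all actives have a fitted effect of over 40% in size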
Target sequence (P25779 123-467 limits assumed): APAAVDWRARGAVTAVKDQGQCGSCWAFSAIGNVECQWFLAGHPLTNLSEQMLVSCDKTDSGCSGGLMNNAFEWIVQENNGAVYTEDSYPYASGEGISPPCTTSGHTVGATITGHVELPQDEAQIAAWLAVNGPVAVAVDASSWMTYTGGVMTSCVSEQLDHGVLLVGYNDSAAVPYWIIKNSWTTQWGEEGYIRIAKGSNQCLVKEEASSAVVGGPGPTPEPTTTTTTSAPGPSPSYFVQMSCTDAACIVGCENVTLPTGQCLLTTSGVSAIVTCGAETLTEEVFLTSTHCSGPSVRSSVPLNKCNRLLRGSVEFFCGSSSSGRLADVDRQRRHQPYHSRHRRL
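In this qHTS format, compounds are incubated with 1.5 nM cruzain for 15 min at room temperature before 2 uM Z-FR-AMC is added. Release of AMC is followed at 360/450 nm, and progress is taken as the 60 s fluorescence difference.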
Cruzain noTriton: qHTS Assay for Promiscuous and Specific Inhibitors of Cruzain (without detergent); purified cruzain, Z-FR-AMC fluorescence, no detergent; Cruzipain (Trypanosoma cruzi), P25779; 200,000 compounds, 2.3% hits; AID 1476, 2009; Potency, µM, for the others: max response, negative = inhibition, most hits filed as inhibitors;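 also: plate controls were enzyme without inhibitor for no effect and buffer without enzyme for full effect; nearly all actives have a fitted effect of over 40% in size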
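Detergent-free condition (0.00005% Triton X-100) in acetate buffer pH 5.5 with DTT. 1.5 nM enzyme and compound were pre-mixed 15 min, then 2 uM Z-FR-AMC substrate added; reaction progress from fluorescence change between first and third reads (60 s).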
Active calls of the source: *; ? = inconclusive; / = no result shown; ! = not confirmed by another sample; [ ] = dose if it differs, or a comment. This excerpt belongs to a sample that is enriched for hits. Calls follow the shape of the dose curve; as a rule, active = well fitted curve in the direction sought with a large enough effect; inconclusive = small, poorly fitted or top-dose-only effect, or another doubt; inactive = no such curve, though single readings can be large; an effect the other way counts as inactive or inconclusive. Unless noted, % is scaled to controls: 0 for no effect and ±100 for the full control effect; potency is read from the fitted curve at half-maximal effect.

SMILES	Giardia FBPA inh	Cruzain inh Det	Cruzain noTriton
Cc1sc2nc(C3CC3)nc(N3CCN(S(=O)(=O)c4ccc(F)cc4)CC3)c2c1C	-4%	-2%	16µM*
CC(C)NC(=S)N/N=C/c1sc(N2CCCCC2)nc1-c1cccs1	-5%	-7%	32µM*
COc1ccco1	4%	/	/
CC(C)([CH2][Sn]([CH2]C(C)(C)c1ccccc1)([CH2]C(C)(C)c1ccccc1)[O][Sn]([CH2]C(C)(C)c1ccccc1)([CH2]C(C)(C)c1ccccc1)[CH2]C(C)(C)c1ccccc1)c1ccccc1	3%	/	/
N#Cc1c(NC(=S)NC(=O)c2ccccc2)sc2c1CCN(CCc1ccccc1)C2	-2%	-15%	16µM*
Nc1c(Cl)cc(Cl)cc1Cl	/	2%	1%
CCc1ccc(OCCSc2nc3ccccc3n2CC(=O)N2CCCCC2)cc1	/	-5%	14%
CN(C(=O)COC(=O)CNC(=O)CNC(=O)c1ccc(Cl)cc1Cl)c1ccccc1	12%	/	/
Cc1ccccc1CN1c2ccccc2-c2nc(SCC(=O)Nc3cc(F)ccc3F)ncc2S1(=O)=O	/	1%	-2%
CCCCc1cc2c(cn1)=C(OC(=O)c1ccco1)C(C)(OC(=O)CC)C(=O)C=2 (stereo not drawn)	-10%[12.9 µM]	/	/
CC1C(=O)N(S(=O)(=O)c2ccc([N+](=O)[O-])cc2)[C@H]1c1ccc2ccccc2c1 (stereo partly drawn)	10%	/	/
COc1ccc(S(=O)(=O)NCCC(C)C)cc1OC	0%	2%	5%
Cc1ccc(C)c(N2CCN(S(=O)(=O)c3ccc4[nH]c5c(c4c3)CCCCC5)CC2)c1	/	0%	7.9µM*
Cc1ccccc1NC(=O)c1c(C)oc2ccc(O)c(CN(C)Cc3ccccc3)c12	/	-5%	-26%
O=C1CC(c2nc3ccccc3n2CCCCOc2ccccc2)CN1c1ccccc1Cl (stereo not drawn)	/	-14%	?
Cc1ccc2oc(C(=O)Nc3ccc(S(=O)(=O)Nc4nc(C)cc(C)n4)cc3)cc(=O)c2c1	/	-13%	0%
C[C@@H]1O[C@H](O[C@@H]2C(O)[C@H](O)[C@@H](CO)O[C@H]2Oc2cc(O)c3c(=O)cc(-c4ccc(O)cc4)oc3c2)[C@H](O)[C@H](O)[C@H]1O (stereo partly drawn)	-1%	/	/
Cc1nc(SCC(=O)c2cc3ccccc3oc2=O)c(C#N)c(-c2ccccc2)c1C(=O)Nc1ccccc1	3%	-1%	20µM*
COc1ccc(Cl)cc1NC(=O)c1noc2c1CCc1ccccc1-2	/	-2%	-10%
CC(C)=CCC/C(C)=C/CO/N=C1/C[C@@H](O)[C@@H](O)[C@@H]2[C@@H]3C(=O)N(C4CCCCC4)C(=O)[C@H]3CC[C@@H]12	-1%[12.9 µM]	/	/
Cc1ccc(NC(=O)c2nnn(CC(=O)Nc3ccc(C)c(Cl)c3)c2N)c(C)c1	/	1%	10µM*
CC1=CC(C)(C)N2C(=O)C(=Nc3ccc(O)cc3)c3cccc1c32	13µM*	/	/
C[C@@H](O)C(N)C(=O)O (stereo partly drawn)	0%	/	/
Cc1ccc(-c2nnn(CC(=O)N(Cc3cccs3)C(C(=O)NC3CCCC3)c3ccco3)n2)o1 (stereo not drawn)	1%	7%	4%
Nc1ncnc2c([C@@H]3O[C@@H](CO)[C@H](O)[C@@H]3O)nsc12	/	-5%	20%
SMILES	Giardia FBPA inh	Cruzain inh Det	Cruzain noTriton
O=[N+]([O-])c1ccc(-c2ccc(/C=N/Nc3nc(NCc4ccccc4)nc(N4CCOCC4)n3)o2)cc1	-2%	/	/
O=C(Nc1ccc(Cl)cc1)Nc1nnc(SCc2ccccc2)s1	3%	-1%	7.9µM*
COc1ccc(-c2nnc(SCCOc3ccccc3C)o2)cc1OC	/	-2%	10%
Cc1nc(N2CCCC2)c2c(C(=O)N3CCN(c4cccc(C)c4C)CC3)c(C)oc2n1	/	10%	-1%
C[n+]1c(/C=C\c2ccc(O)c3ncccc23)[se]c2ccccc21	/	-8%	2%
Cc1nc(C)c(-c2csc(NCc3ccco3)n2)s1	1%	-7%	-8%
Cc1ccnc(Sc2ncccc2[N+](=O)[O-])n1	-1%	1%	3%
CCCN(CCC)C(=O)Cn1c(=O)n(-c2ccccc2)c(=O)c2c3c(sc21)CCCC3	/	-2%	-7%
Cc1ccc2nc(N3CCN(c4cccc(C)c4C)CC3)c3nnnn3c2c1	-3%	-1%	4µM*!
CCOC(=O)C1=C[C@@H](C(=O)OCC)[C@@H]2C3=C(C(=O)C2(C)C)[C@H](c2ccccc2)[C@@H]2C(=O)N(c4ccccc4)C(=O)[C@@H]2[C@@H]3C1	-7%	/	/
COc1ccc(C(=O)N2CCN(Cc3ccccc3)CC2)cc1[N+](=O)[O-]	-2%	/	/
O=C(CN1C(=O)NC(c2ccccc2)(c2ccccc2)C1=O)c1c[nH]c2ccccc12	-28%	/	/
O=C(Nc1nnc(Cc2c[nH]c3ccccc23)s1)c1ccc(Cl)cc1Cl	-10%	-8%	25µM*
CCN(CC)Cc1cc(O)c(CN(CC)CC)cc1O	5.6µM*	/	/
Cc1cccc(-n2cnc(C(=O)N3CCN(C)CC3)c2)n1	0%	/	/
CC(=O)c1cccc(NC(=O)CCCN2C(=O)COc3ccc(C)cc32)c1	/	18µM*	?
CN(C)CCn1c(CO)nc2c1c(=O)n(C)c(=O)n2C	/	2%	3%
CN1CCN(C(=S)C(=O)Nc2ccc(Br)cc2)CC1	5µM*	/	/
Cc1ccc(/C=C2/SC(=S)N(CC(=O)Nc3ncc(Cc4ccc(C)cc4)s3)C2=O)cc1	4%	-4%	4µM*
COc1cc(C(=O)Nc2cccc(OCc3cc(=O)n4c(C)csc4n3)c2)cc(OC)c1OC	/	0%	-16%
CCC1(C)Cc2ccccc2-c2nc(NCCO)[nH]c(=O)c21 (stereo not drawn)	-6%	-14%	-1%
CCOC(=O)C1=C(C)NC(=O)N[C@@H]1c1coc2cc(C)cc(C)c2c1=O	/	-1%	-12%
C(=N/Nc1nccs1)/c1cccnc1	-3%	/	/
Cc1cc(-c2ccc(S(=O)(=O)Nc3ccc(Br)c(C)c3)s2)on1	/	-9%	-25%
CCS(=O)(=O)n1nc(-c2ccc(C)cc2)nc1N	3%	-2%	-1%
SMILES	Giardia FBPA inh	Cruzain inh Det	Cruzain noTriton
COc1cccc(OCCn2ccnc2)c1	-3%	0%	-9%
CCCC[C@]12Cc3ccccc3C(O1)c1c(cc(-c3ccccc3)oc1=O)O2	2µM*	/	/
Cc1cc(C)cc(NC(=S)NCc2ccc3[nH]c4c(c3c2)CCCC4)c1	-2%	-1%	32µM*
CC(C)C[C@H](NC(=O)CNC(=O)[C@@H]1CCCN1C(=O)[C@H](CCCNC(=N)N)NC(=O)[C@H](CC(=O)O)NC(=O)[C@@H](NC(=O)[C@H](CC(N)=O)NC(=O)[C@@H](NC(=O)[C@H](CC(=O)O)NC(=O)CNC(=O)[C@@H](NC(=O)[C@@H](NC(=O)[C@H](C)NC(=O)[C@@H](N)CCC(N)=O)[C@@H](C)O)C(C)C)C(C)C)[C@@H](C)O)C(=O)N[C@@H](CC(C)C)C(=O)N[C@@H](CC(=O)O)C(=O)N[C@@H](CC(C)C)C(=O)N[C@@H](CCCCN)C(=O)O	0%	/	/
CCOc1ccc(NC(=O)Cn2c(=O)n(CC(=O)NCc3ccccc3Cl)c(=O)c3sccc32)cc1	/	-2%	3%
COc1cccc(C2CC(c3cccs3)=NN2C(=O)CSc2nc3ccccc3s2)c1OC (stereo not drawn)	1%	?	13µM*
C=CCn1c(SCc2cc(C(C)=O)ccc2OCC)nc2ccccc2c1=O	4%	14µM*	?
Cc1ccc(NCCC(=O)c2ccc(Br)cc2)cc1	5%	-1%	20µM*
